The source made the active and inactive calls.

A short description of assay [1]: A549 cell viability effects, profiling panel, calcein-AM fluorescence, 48 h, basal (AID 1162). Conditions: higher = more signal.
The nature of assay [2]: adipocyte viability effects, profiling panel, cell-based, 3T3-L1 adipocytes, calcein-AM fluorescence, 48 h, basal (AID 1163). The following applies: 3T3-L1 adipocytes viability, higher = more signal.
Assay [3] in a line: HepG2 cell viability effects, profiling panel, calcein-AM fluorescence, 48 h, basal (AID 1164). Conditions: higher = more signal.
A short description of assay [4]: MM1S cell viability effects, profiling panel, calcein-AM fluorescence, 48 h, basal (AID 1165).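 Further: viability of MM1S multiple myeloma cells under basal unstimulated conditions.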 The following applies: higher = more signal.
Assay [5] is described as follows: basal RPMI8226 viability, no added stimulus, profiling panel, cell-based, calcein-AM fluorescence, 48 h, PK04 Diversity Set (AID 1166).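 Further: cells grown under basal conditions without added stimulus.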 The following applies: RPMI8226 myeloma viability, higher = more signal.
The nature of assay [6]: basal HepG2 mitochondrial membrane potential changes, profiling panel, cell-based, JC-1 fluorescence, 24 h, 100 nL compound (AID 1167). The following applies: higher = more signal.
The nature of assay [7]: basal 3T3-L1 adipocyte mitochondrial potential changes, profiling panel, cell-based, JC-1 fluorescence, 3T3-L1 adipocytes, 24 h, 100 nL compound (AID 1168). Conditions: JC-1 mitochondrial fluorescence, higher = more signal, called active from +8 up or from −8 down.
A short description of assay [8]: basal RPMI8226 mitochondrial membrane potential changes, profiling panel, cell-based, JC-1 fluorescence, 24 h, 100 nL compound (AID 1169). The following applies: RPMI8226 myeloma, JC-1 mitochondrial potential fluorescence, higher = more signal.
The nature of assay [9]: basal MM1S mitochondrial membrane potential changes, profiling panel, cell-based, JC-1 fluorescence, 24 h, 100 nL compound (AID 1170). The following applies: higher = more signal.
A short description of assay [10]: A549 lung cancer cell viability effects, profiling panel, resazurin fluorescence, 24 h, PK04 Diversity Set (AID 1171). The following applies: higher = more signal, called active from +8 up or from −8 down. For orientation: The colour change of resazurin is a common sign of viable cells or microbes.
Further: test concentration not given here.

In the case of `CCOC(=O)[C@H](CC(C)C)NC(=O)CCC1CC(OC(=O)NCc2cccc3ccccc23)CC2(CCCC(COC(=O)NCCN3CCOCC3)O2)O1` (stereo not given in full), the z-score in [1] is 0.609; in assay [2], 0.0174; in [3], -0.667; in [4], 0.109; in [5] it was -0.275; in [6], -0.084. In addition, the z-score is -1.16 (inactive) in [7], -0.268 in assay [8], -0.166 in [9] and 1.29 (inactive) in [10].

Turning to `CCN1C(=O)[C@H]2[C@H]3[C@H](O)C=CC(=O)[C@@H]3CC[C@H]2C1=O`, the z-score was 0.331 in assay [1]; 0.368 in assay [2]; 0.733 in assay [3]; -0.434 in assay [4]; 0.197 in assay [5]; 0.234 in assay [6]. Besides, the z-score in assay [7] is -0.661 (inactive); in [8] it was -0.408; in [9], 1.5; in [10], 0.459 (inactive).

With `O=C1O[C@@H](c2ccccc2)[C@@H](c2ccccc2)N2[C@@H](c3ccc(O)cc3)[C@]3(C(=O)Nc4ccccc43)[C@@H](C(=O)O)[C@H]12`, the z-score was -0.517 in assay [1]; 0.875 in assay [2]; -0.308 in assay [3]; -1.33 in assay [4]; -1.03 in assay [5]; -0.517 in assay [6]. The z-score in [7] was 0.0106 (inactive); in assay [8] it was -0.934; in assay [9] it was -0.536; in assay [10], -0.0947 (inactive).

On to `COC(=O)[C@@]1(Cc2ccc(OC)cc2)[C@H]2c3cc(C(=O)N4CCCC4)n(Cc4cc(F)c(F)c(F)c4)c3C[C@H]2CN1C(=O)c1ccccc1`, for which the z-score in assay [1] is -1.19; in [2], -0.0755; in assay [3], -0.521; in assay [4], -1; in assay [5], -3.11; in assay [6], 1.31. Moreover, the z-score in assay [7] was -1.6 (inactive); in [8], -0.87; in assay [9] it was -1.2; in [10], -1.08 (inactive).

In the case of `CC(CCC(=O)OC[C@H]1O[C@H](C#Cc2ccccc2)C=C[C@@H]1Oc1ccc(C)cc1)=NO[C@@H](C)c1cn([C@H](CO)Cc2ccccc2)nn1`, the z-score in assay [1] was -0.487; in assay [2], 0.725; in assay [3], -0.982; in assay [4], -0.622; in [5], -2.17; in [6] it was 0.453. Besides, the z-score in [7] was -0.346 (inactive); in assay [8], 0.496; in [9], -0.0262; in [10], 0.555 (inactive).

Take `O=C1[C@H]2[C@H]3[C@H](O)[C@H](O)CC(=NOCc4ccccc4)[C@@H]3CC[C@H]2C(=O)N1C1CCCCC1`: the z-score in assay [1] was -0.128; in assay [2] it was -1.08; in assay [3], -0.622; in [4], -0.615; in [5] it was 0.0958; in assay [6], -1.19. For the same compound, the z-score in assay [7] was -0.652 (inactive); in assay [8], 0.886; in assay [9], -0.101; in assay [10], 0.36 (inactive).

For `COc1ccc(-c2ccc3c(n2)CCCN3CC(O)CN2CCCc3nc(C)c(C)cc32)cc1` (stereo not given), the z-score in assay [1] is -0.389; in [2], -0.943; in assay [3], 0.151; in assay [4], 0.676; in [5], -0.158; in assay [6], 1.58. Besides, the z-score in [7] is -0.205 (inactive); in [8], -0.108; in assay [9] it was -0.975; in [10], -0.542 (inactive).

On to `CCN1C(=O)[C@H]2[C@H]3[C@H](O)[C@H](O)CC(=NOCc4ccccc4)[C@@H]3CC[C@H]2C1=O`, for which the z-score in assay [1] is 0.391; in [2], 0.817; in [3], 1.43; in [4] it was 0.565; in assay [5] it was -0.714; in [6], 0.402. Further, the z-score in [7] is 0.752 (inactive); in assay [8], -0.0637; in [9] it was -0.758; in assay [10], -0.725 (inactive).

For `CO[C@@H]1COC(=O)CCC[C@@H](C)[C@H](OC)COC(=O)[C@H](Cc2ccccc2)NC(=O)CC=C[C@H]1C`, the z-score in [1] was 0.0498; in assay [2] it was 0.134; in assay [3], -0.829; in assay [4], 0.355; in assay [5] it was -1.25; in assay [6] it was 2.07. Moreover, the z-score in assay [7] is -1.18 (inactive); in assay [8] it was 0.256; in assay [9] it was -0.479; in [10], 0.451 (inactive).

`CC(C)=CCCC(C)=CCON=C1[C@H]2CCn3c(=O)n(Cc4cc5c(cc4Cl)OCO5)c(=O)n3[C@H]2[C@H](O)[C@@H]2O[C@H]12`: the z-score in assay [1] is -0.305; in assay [2] it was 0.123; in [3], 0.42; in assay [4] it was -0.918; in assay [5] it was -0.497; in [6], -0.298. Further, the z-score was -0.992 (inactive) in assay [7], -0.702 in assay [8], 1.17 in assay [9] and -0.386 (inactive) in assay [10].

With `C=CC[C@]1(C(=O)NCc2ccccc2)N=C(c2ccc(OCCCO)cc2)O[C@H]1c1ccccc1`, the z-score in assay [1] is -1.38; in [2], 0.43; in assay [3] it was -1.98; in assay [4], -2.75; in [5] it was -3.75; in assay [6] it was -0.022. The z-score in [7] is -0.18 (inactive); in assay [8], -1.31; in [9] it was -0.988; in assay [10], 0.953 (inactive).

With `CO[C@@H]1COC(=O)CC=C[C@@H](C)[C@H](OC)COC(=O)[C@H](COCc2ccccc2)NC(=O)CC=C[C@H]1C`, the z-score in [1] is -0.0667; in assay [2], 0.461; in [3], 0.422; in [4] it was -0.0878; in [5], 0.651; in assay [6], 0.0535. In addition, the z-score was -0.303 (inactive) in assay [7], 0.577 in assay [8], 0.179 in [9] and -0.27 (inactive) in [10].

As to `CC(C)=NOCc1cccc(-c2cc(-c3ccccc3)no2)c1`, the z-score was -0.398 in assay [1]; 0.0768 in [2]; 0.0628 in assay [3]; -1.06 in [4]; -0.375 in [5]; -0.499 in assay [6]. Besides, the z-score in assay [7] was -0.302 (inactive); in [8], -0.112; in [9] it was 0.354; in assay [10], -0.798 (inactive).

Regarding `O=C(CS)NCCCCCNC(=O)[C@@H]1C[C@@H]2C(=O)N[C@@H](Cc3ccccc3)C(=O)N2[C@@H]1c1ccc(O)cc1`, the z-score in assay [1] is 0.557; in [2] it was 0.239; in assay [3] it was 1.15; in [4], 0.477; in assay [5], 0.617; in assay [6], -0.0506. Moreover, the z-score in assay [7] was -0.325 (inactive); in assay [8], 0.149; in assay [9] it was -0.625; in assay [10], -0.181 (inactive).
